# Cardiac RTF inh: cardiac RTF calcium sensitivity inhibitors, primary screen, biochemical, IANBD-TnC fluorescence, EC70 calcium. Troponin I, cardiac muscle (Homo sapiens) + Troponin T, cardiac muscle (Homo sapiens) + …. IANBD-labeled cardiac RTF, Ca2+ fluorescence. inhibition, % at 7.15 µM. actives 0.12% (n = 340,000);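 active means inhibition above the mean inhibition of all tested compounds plus 3 SD, cut at about 17% in these data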;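 further: assay run at fixed EC70 calcium of 1.6 mM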
# RTF Ca sens act: cardiac RTF calcium sensitivity activators, primary screen, biochemical, IANBD-TnC fluorescence, EC20 calcium; Troponin I, cardiac muscle (Homo sapiens) + Troponin T, cardiac muscle (Homo sapiens) + …; IANBD-labeled TnC RTF fluorescence at EC20 calcium; 0% EC20 calcium, 100% full calcium; activation, % at 7.2 µM; actives 0.24% (n = 340,000);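 active means activation above the mean over all tested compounds plus 3 SD, cut at about 30% in these data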;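 further: rise in fluorescence read as greater calcium sensitivity of cardiac thin filaments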
# IDE cell activ: human IDE activators in live cells, primary screen, fluorescence polarization, HEK cells, FAbeta-B substrate. AID 493087, 2011. actives 0.073% (n = 340,000). FAbeta-B cleavage; 0% vehicle, 100% cell-free pure enzyme wells. Insulin-degrading enzyme (Homo sapiens), P14735. activation, % at 5.96 µM;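 active means activation above the mean of all tested compounds plus 3 SD, set per screening campaign, cut at about 17% in these data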
# IDE inh: human IDE inhibitors in live cells, primary screen, fluorescence polarization, HEK cells, FAbetaB substrate; Insulin-degrading enzyme (Homo sapiens), P14735; FAbetaB cleavage; inhibition, % at 5.59 µM; actives 0.41% (n = 320,000);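 active means percent inhibition above the average of all tested compounds plus 3 SD, set per screening campaign, cut at about 16% in these data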;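 further: IDE supplied by intact live HEK cells; FP after avidin binding of uncleaved biotin substrate so inhibition keeps polarization high; 0% = DMSO wells and 100% = 60 µM reference IDE inhibitor Ii1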
# CRFBP-R2 agonist: agonists of CRF-BP/CRF-R2 complex, primary screen, cell-based, HEK293, calcium dye fluorescence, uHTS; CRF-binding protein / CRF receptor 2 complex (human); calcium dye fluorescence (FLIPR); percent of saturating CRF peptide response; activation, % at 13.2 µM; actives 0.46% (n = 350,000); AID 588473, 2011;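 active means activation of at least 50%, plus an integration ratio under a set limit after plate pattern correction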;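 further: plate controls were neutral control wells without compound for no effect and CRF at EC100 for full effect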
# CRFBP-R2 block: antagonists of CRF-BP/CRF-R2 complex, primary screen, cell-based, HEK293, calcium dye fluorescence, uHTS. CRF-induced calcium fluorescence. inhibition, % at 11.8 µM. actives 0.59% (n = 350,000). AID 588475, 2011;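 active means inhibition of the ligand-induced calcium signal above about 50% at the single tested concentration, limit read from the data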
# RTF inh confirm: cardiac RTF calcium sensitivity inhibitors, confirmation, biochemical, fluorescence readout; shares compounds with Cardiac RTF inh; AID 504635, 2011; actives 8% (n = 360); reconstituted cardiac thin filaments; inhibition, % at 7.15 µM; in the data active means inhibition above about 18%
# Numbers without * were called inactive; nt = no result shown; ! = a repeat was not active. In the library only some 1.5% were active in any assay of this set; here they are far more common.
SMILES,Cardiac RTF inh,RTF Ca sens act,IDE cell activ,IDE inh,CRFBP-R2 agonist,CRFBP-R2 block,RTF inh confirm
COc1cc(-c2nnc(SCc3cc(=O)oc4cc(O)c(O)cc34)o2)cc(OC)c1OC,30*,-31,-7,-4,-1,5,17*
O=C(O)CSc1cc(C(=O)c2ccccc2O)cn2c(=O)c3c4c(sc3nc12)CCCC4,22*,-8,-6,nt,0,5,5
Cc1cccc(NC(=O)c2cnn(C)c2)c1C,17*,5,3,-2,0,5,-2
COc1ccc(C2=NOC(C(=O)NCCCn3ccnc3)C2)cc1 (centres undefined),18*,1,2,-1,0,-12,-6
Nc1nc(-c2ccccc2)c(N=Nc2ccccc2Cl)s1,22*,6,7,-5,-1,17,0
CC1(C)CC(=O)C2=C(C1)N(Cc1ccco1)C(=O)NC2(C(F)(F)F)C(F)(F)F,18*,-4,3,6,-3,-12,-2
CC1=C(O)C(=O)C(c2c(C)cc(C)c(Br)c2C)=C(O)C1=O,nt,nt,nt,nt,-1,-12,nt
c1ccc2c(c1)ccc1ncccc12,18*,-5,4,5,-1,-1,-4
COc1cccc(NC(=O)CN(C)C(=O)C(C)Sc2ccccc2)c1 (centres undefined),-6,0,1,nt,-1,2,nt
COc1ccc(C2CC(c3ccccc3)Nc3nc(N)nn32)cc1 (centres undefined),-7,5,-8,-2,-2,-17,nt
Cc1[nH]n2c(=O)cc(-c3ccc([N+](=O)[O-])cc3)nc2c1-c1ccccc1,15,-10,8,-2,1,48,nt
O=C(Nc1ccc(N2CCOCC2)c(S(=O)(=O)Nc2ccccc2Cl)c1)c1ccc(F)cc1,24*,-9,4,-5,19,-12,1
COc1cc(/C=N/NC(=O)c2c(C)nnn2-c2nonc2N)ccc1O,17*,-2,5,-1,-2,7,5
CNc1nc(N)c([N+](=O)[O-])c(Nc2ccccc2OC)n1,3,-1,4,2,-3,-70,nt
NC(=O)c1ccc(Oc2ccc3c(c2)CCC3)c([N+](=O)[O-])c1,12,6,2,0,-2,37,nt
Cc1ccc(C2C(C#N)=C(N)Oc3cc(N)ccc32)cc1 (centres undefined),1,-10,0,6,-2,-18,nt
COc1ccc(CN2C(=O)C(CC(=O)NCc3ccco3)CC(C(=O)N3CCOCC3)=C2C)cc1 (centres undefined),nt,nt,nt,nt,0,-10,nt
CC(NC(=O)CSc1nc(=O)cc(N)n1CCc1ccccc1)c1ccccc1 (centres undefined),7,6,1,2,-1,-9,nt
CC1(C)C(/C=C/C=C/C=C/C=C2\N(CCCCS(=O)(=O)O)c3ccc4ccccc4c3C2(C)C)=[N+](CCCCS(=O)(=O)[O-])c2ccc3ccccc3c21,20*,-11,-9,21*,2,69*,-46
CCC(=O)N/N=C/c1ccc(-c2ccc([N+](=O)[O-])cc2)o1,7,0,6,2,3,1,nt
c1cnc2c(c1)ccc1cccnc12,18*!,0,0,0,-1,2,-7
COc1cc2nc(SCc3ccc(C(F)(F)F)cc3)n(Cc3cccs3)c(=N)c2cc1OC,4,-1,2,6,-1,1,nt
COc1ccccc1NS(=O)(=O)c1cc(NC(=O)c2sccc2C)ccc1N1CCCC1,25*,-5,-1,-2,6,47,3
O=C1Nc2ccc(Br)cc2C1(O)c1ccc(F)cc1 (centres undefined),-10,-5,0,1,0,-8,nt
CC(C)OC(=O)c1cc(C(=O)c2cc(F)ccc2O)coc1=N,3,5,0,-6,0,-20,nt
SMILES,Cardiac RTF inh,RTF Ca sens act,IDE cell activ,IDE inh,CRFBP-R2 agonist,CRFBP-R2 block,RTF inh confirm
O=C(Nc1nccs1)c1ccc(-c2ccc(F)cc2)o1,17*,-3,-6,4,-1,1,-5
CC(C)Cn1c(/C=C/c2ccco2)nc2ccccc21,18*,8,-1,0,20,7,-5
COC(=O)c1cc2oc(C)cc2n1CC(=O)N(C)c1ccccc1,17*,-2,4,-2,0,-1,-3
O=C(Nc1ccnn1C1CCN(Cc2cccnc2)CC1)c1ccccc1Cl,18*,-7,4,-1,-1,-5,-1
COCCn1c(SCC(=O)Nc2ccc(NC(C)=O)cc2)nc2c([nH]c3ccccc32)c1=O,19*,0,-3,-2,0,2,-5
NS(=O)(=O)c1ccc(-c2ccc(/C=C3\C(=O)Nc4ccccc43)o2)cc1,nt,nt,nt,-4,nt,nt,nt
COc1cc(/C=C2\SC(=S)N(C(C(=O)O)c3ccccc3)C2=O)cc(OC)c1OC (centres undefined),28*,11,3,4,2,0,-4
CCCCN(C)CCC(=O)Nc1ccc(F)c(F)c1,17*,-3,3,0,2,-16,1
Cc1ccc(C(=O)Nc2ccnc(-c3cccnc3)n2)cc1,-3,-1,1,0,0,3,nt
O=C(Cn1nnc2ccccc2c1=O)Nc1ccc(S(=O)(=O)N2CCOCC2)cc1,17*,1,6,-6,1,6,-1
CCC(Cc1ccccc1)NC(=O)c1ccc2nc(N3CCOCC3)sc2c1 (centres undefined),-9,3,1,0,-2,-11,nt
Cc1ccc(NC(=O)Cn2nnc3ccccc3c2=O)cc1C,18*,-1,8,0,-1,1,-6
CC(Sc1nc(=O)cc(N)n1CCc1ccccc1)C(=O)NCc1ccccc1 (centres undefined),19*,-3,8,4,-1,0,-1
CC(C)C(=O)N1CCN(c2nc(-c3ccc(Cl)cc3)cs2)CC1,1,-4,-8,4,-1,18,nt
Cc1ccc(S(=O)(=O)N2CCOCC2)cc1NC(=O)COC(=O)/C=C/c1ccc(F)cc1,-12,-1,-4,3,1,-9,nt

# Assay outcomes (PubChem)
